test system: T1, ASK2; details: concentration: 1 μM, replicates: in singlicate; n = 1
T1 construct: gene MAP3K6
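Further: KINOMEscan kinase panel screen.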

| Compound | %Inh [%] |
| --- | --- |
| O=C(Nc1ccc2c(c1)OCO2)NC1CCN(c2ccnc(NCc3ccc(F)cc3)n2)CC1 [GSK1379859] | 0 |
| O=C(Nc1n[nH]c2cc(-c3ccccc3F)ccc12)C1CC1 [SB-733371] | 0 |
| Cc1ccccc1COc1cc(-n2cnc3cc(Cl)ccc32)sc1C(N)=O [GW813349] | 0 |
| Cc1nnc(-c2ccc(C)c(-c3ccc(C(=O)O)cc3)c2)o1 [GW608005] | 0 |
| COc1ccc(-c2cc3c(C)nc(N)nc3n([C@H]3CC[C@H](O)CC3)c2=O)cn1 | 0 |
| CCC(=O)c1c(-c2ccccc2)c2cc(Cl)ccc2c(=O)n1Cc1cc(S(C)(=O)=O)n(CC(F)F)n1 | 0 |
| CC(C)(C)c1ccc(C(=O)Nc2cn3cc(-c4ccccc4)ccc3n2)cc1 | 0 |
| Cc1c(Cn2c(C)nn3c(=O)cc(N4CCO[C@H](C)C4)nc23)cccc1C(F)(F)F [GSK2373690] | 15 |
| COc1cccc(C2=C(Nc3cccc(C(=O)O)c3)C(=O)NC2=O)c1 [SB-390770] | 4 |
| COc1cc2ncn(-c3cc(OCc4ccncc4)c(C(N)=O)s3)c2cc1OC [GSK336313] | 0 |
| COc1ccc(-c2coc3ccc(-c4nnc(SCc5cccc(C#N)c5)o4)cc23)cc1 | 6 |
| Nc1nc(-c2ccccc2F)c(-c2ccnc3ccccc23)s1 [GW560459] | 0 |
| COC(=O)c1c(-c2ccccc2)c2cc(Br)ccc2c(=O)n1Cc1ccc(NC(=O)CCC(=O)O)cc1 | 0 |
| COC(=O)c1c(-c2ccccc2)c2cc(Br)ccc2c(=O)n1Cc1ccc(S(C)(=O)=O)cc1 | 0 |
| CCc1nc(-c2cccc(C)c2)c(-c2ccncc2)s1 | 0 |
| COc1cc(Nc2ccnc3ccc(C(F)(F)F)cc23)cc(OC)c1OC [GW577382] | 19 |
| COC(=O)c1c(-c2ccccc2)c2cc(C)ccc2c(=O)n1Cc1ccccc1 | 0 |
| CN1C(=O)C(Nc2ccccc2)=C(c2ccccc2)C1=O [SB-300079] | 0 |

| Compound | %Inh [%] |
| --- | --- |
| CCC(=O)c1c(-c2ccccc2)c2cc(Cl)ccc2c(=O)n1Cc1cc(C(=O)NC2CC2)n(C)n1 | 0 |
| Nc1ncnc2c1ncn2-c1ccc(Cl)cc1 [AH2635] | 0 |
| Cc1cccc(-c2cc(-c3c[nH]nc3-c3ccccn3)ccn2)c1 [GW679395] | 0 |
| CN1C(=O)C(Nc2cc(Cl)c(O)c(Cl)c2)=C(c2ccc(Cl)cc2)C1=O [SB-404321] | 0 |
| COc1cc2nccc(Nc3cccc(Oc4ccccc4)c3)c2cc1OC.Cl [GW284543] | 0 |
| CCCC(=O)Nc1n[nH]c2ncc(-c3cccc4ccccc34)cc12 [SB-642057] | 9 |
| COc1cccc(C2=C(N(C)c3ccccc3)C(=O)NC2=O)c1 [SB-334865] | 0 |
| COc1ccc(-c2cc3c(C)nc(N)nc3n([C@H]3CC[C@H](OCCO)CC3)c2=O)cn1 | 0 |
| Nc1ncnc2c1ncn2-c1cccc(F)c1 [SKF-97560] | 35 |
| CN(C)c1cc(-c2ccc3c(N)n[nH]c3c2)nc(N)n1 [GSK2219329] | 0 |
| COc1ccc(-n2cnc3c(N)ncnc32)cc1 [SKF-97236] | 0 |
| Cn1c(=O)c(F)c(Nc2ccc(I)cc2F)c2c(=O)n(OC[C@H](O)CO)cnc21 | 0 |
| COc1cc(Nc2nccc(N3CCC(NC(=O)C(C)c4ccc(Cl)cc4)C3)n2)cc(OC)c1OC (stereo not drawn) [GSK1379757] | 0 |
| COc1cc2ncn(-c3cc(OCCCc4ccccc4)c(C(N)=O)s3)c2cc1OC [GSK205189] | 0 |
| Cc1cccc(-c2nc(Nc3ccc4c(cnn4C)c3)c3ccccc3n2)n1 [GW876731] | 10 |
| Nc1nc(N)c2nc(-c3ccccc3)[nH]c2n1 [SKF-12778] | 15 |
| Cl.c1ccc(Cn2cnc3cc(Nc4ncnc5ccccc45)ccc32)cc1 [GW272142] | 2 |
| Nc1nccc2scc(-c3ccc4c(c3)CCN4C(=O)Cc3ccccc3)c12 [GSK2576924] | 0 |

Reference: PMC5540273 (PLoS ONE, 2017)
